# Cardio protect: cardioprotection against H2O2-induced cell death, primary screen, uHTS, H9c2 cells, ATPLite luminescence; protection from H2O2 cell death, % at 20 µM; AID 588492, 2011; actives 0.63% (n = 360,000); H9c2 cardiomyocytes, H2O2 injury protection, 2 h;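 active means compounds giving at least 50% protection of heart cells from peroxide-induced death in the single-dose screen, raw or plate-pattern-corrected value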;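 further: 0% = DMSO wells with peroxide and 100% = DMSO wells without peroxide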
# PHOSPHO1 block: PubChem AID 1565; recombinant PHOSPHO1, absorbance phosphatase assay; inhibition, % at 13.3 µM; actives 1.1% (n = 290,000); in the data active means inhibition above about 60%
# Target sequence (Q8TCT1 whole entry, looked up): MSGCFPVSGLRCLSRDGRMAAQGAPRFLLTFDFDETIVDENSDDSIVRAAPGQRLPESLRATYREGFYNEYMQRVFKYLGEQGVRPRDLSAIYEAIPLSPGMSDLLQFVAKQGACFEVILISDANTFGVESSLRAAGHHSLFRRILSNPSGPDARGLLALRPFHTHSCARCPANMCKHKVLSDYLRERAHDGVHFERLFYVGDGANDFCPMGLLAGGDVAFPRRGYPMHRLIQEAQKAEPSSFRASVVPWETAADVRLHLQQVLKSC
# ALR inh: inhibitors of human ALR sulfhydryl oxidase, primary screen, biochemical, H2O2 detection, HRP-luminol luminescence, single point; FAD-linked sulfhydryl oxidase ALR (Homo sapiens), P55789; purified ALR, DTT oxidation; inhibition, % (test concentration not listed); actives 3.8% (n = 290,000);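 active means mean replicate inhibition above about 79%, with every replicate also reaching it, limit read from the data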
# Target sequence (P55789 whole entry, looked up): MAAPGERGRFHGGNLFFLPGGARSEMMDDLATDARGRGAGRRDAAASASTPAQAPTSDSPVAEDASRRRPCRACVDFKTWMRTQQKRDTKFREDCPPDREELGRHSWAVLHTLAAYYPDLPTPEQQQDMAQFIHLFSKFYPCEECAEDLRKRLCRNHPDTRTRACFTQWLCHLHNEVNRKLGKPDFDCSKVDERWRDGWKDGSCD
# PfGluPho inh: PfG6PD enzyme inhibitors, primary screen, biochemical, fluorescence intensity, uHTS. glucose-6-phosphate dehydrogenase-6-phosphogluconolactonase (Plasmodium falciparum 3D7). PfGluPho enzyme, NADPH resazurin-diaphorase fluorescence. inhibition, % at 20 µM. actives 0.78% (n = 350,000). AID 504690, 2011;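 active means inhibition reaching at least a set limit at 20 µM in the primary screen, cut at about 59% in these data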;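 further: 0% = DMSO wells with substrate and 100% = DMSO wells lacking glucose-6-phosphate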
# M18AAP inhibitor: PfM18AAP inhibitors, malaria aminopeptidase, primary screen, biochemical, QFRET, recombinant enzyme. H-Glu-NHMec fluorogenic cleavage. M18 aspartyl aminopeptidase (Plasmodium falciparum 3D7). AID 1822, 2009. actives 1.2% (n = 290,000). inhibition, % at 7.35 µM;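 active means inhibition above the campaign mean inhibition over all tested compounds plus 3 SD, cut at about 28% in these data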;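 further: 0% = plate median of test compound wells and 100% = 2 mM ZnCl2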
# * hit, by the source's call; u = inconclusive; x = not tested or not shown. The list is not random: actives were taken first. Their share in the collection is about 5.6%.
SMILES,Cardio protect,PHOSPHO1 block,ALR inh,PfGluPho inh,M18AAP inhibitor
COc1ccccc1NC(=O)COc1ccc(C(=O)OCC(=O)NC(C)(C)C)cc1OC,58.8*,36.0,x,-13.9,-9.8
O=C(Cc1ccccc1)N/N=C/c1cc(Br)cc(Cl)c1O,25.8,13.2,2.1,-38.1,7.2
CCOC(=O)c1cnc(SCC(=O)c2ccc(C)cc2)nc1N,-10.2,-4.4,-3.5,-17.7,3.4
Cc1ccccc1Cn1cc(S(=O)(=O)c2ccc(C(C)C)cc2)c(=O)c2cc3c(cc21)OCO3,-2.3,x,-8.9,-3.0,x
COc1ccc(/C=C\C(=O)NCC(=O)N/N=C/c2ccc(O)cc2O)cc1,46.7,15.9,x,-38.2,10.6
Cc1ccc(/C=N/n2cc(-c3ccccc3)[nH]c2=S)s1,-1.5,13.5,u,56.5,52.6*
Cc1sc2nc(CSCC(=O)Nc3ccc(OC(F)F)cc3)[nH]c(=O)c2c1C,10.2,32.0,97.2*,14.5,0.3
Cc1ccnc2nc(C(=O)OCC(=O)N(C)C3CCCCC3)nn12,7.1,x,x,3.5,x
COc1ccc(NC2CCCN(C(=O)CCC3=NNC(=O)CC3)C2)cc1 (configuration not stated),-1.0,31.3,87.4*,-5.0,1.3
Cc1n[nH]c(=O)nc1Nc1ccc(O)cc1,0.9,4.6,89.2*,10.0,4.6
O=c1c(Cl)c(N2CCN(c3ccccc3)CC2)cnn1C12CC3CC(CC(C3)C1)C2,-4.3,-6.9,85.8*,0.5,-6.5
CCOC(=O)COc1ccc2c3c(c(=O)oc2c1)CCCC3,54.8*,x,-3.8,10.2,1.4
C=CCn1c(-c2c[nH]c3ccccc23)n[nH]c1=S,3.5,101.1*,27.6,32.6,11.1
Nn1c(-c2cccc(Br)c2)n[nH]c1=S,-2.4,95.5*,4.2,14.6,25.5
O=C(COC(=O)Cn1cnc2ccccc21)Nc1ccc(F)c(F)c1,-3.5,x,-4.0,-0.2,x
NC(=O)c1ccc(Nc2nnc(-c3ccc(O)cc3)c3ccccc23)cc1,59.1*,1.4,95.6*,0.8,5.0
O=C(c1ccc(OC2CCN(CCc3ccccc3)CC2)cc1)N1CCC(CO)CC1,-2.0,59.8,-14.5,-2.9,6.0
Cc1c(-n2c(-c3ccccc3)nc3ccccc3c2=O)c(=O)n(-c2ccccc2)n1C,4.0,60.0*,-2.5,14.6,-7.9
O=c1c2ccccc2sc2ccc(C#CC3(O)CCCCC3)cc12,-31.2,x,-12.9,45.8,x
COc1ccc(CN(C)C(=O)c2ccccc2Sc2ccccc2C#N)c(OC)c1,4.8,9.6,-1.3,2.2,-7.5
CC(O)c1cc2c(cc1NC(=O)c1cnn3c1NC(c1ccco1)CC3C(F)(F)F)OCO2 (configuration not stated),-9.4,-39.9,-4.6,16.7,29.2*
Cc1ccccc1C(=O)Nc1nnc(SCC(=O)NCc2ccco2)s1,-16.2,22.6,-1.5,-11.1,-3.8
CCOc1cc(Cl)c(S(=O)(=O)NCCCN2CCOCC2)cc1Cl,-3.1,31.0,x,-2.3,5.0
CC(C)NCc1c(O)c(Br)cc2oc3c(c12)CCCC3,14.3,-24.2,x,16.6,14.1
CC(C)C(=O)NNC(=O)CSc1ncnc2c1cnn2-c1ccccc1Cl,-0.6,28.6,10.4,15.3,-5.9
SMILES,Cardio protect,PHOSPHO1 block,ALR inh,PfGluPho inh,M18AAP inhibitor
CC(C)(C)C1CCC(OCC(O)CN2CCN(Cc3ccccc3)CC2)CC1 (configuration not stated),-9.4,6.6,-45.9,25.1,2.4
CCN(CC)CCCn1c2c(c(SCC(=O)Nc3nc(C)cs3)nc1=O)CCC2,3.5,x,-234.8,2.1,x
O=[N+]([O-])c1ccc(N2CCOCC2)cc1SCc1ccco1,10.5,2.6,-4.7,-3.9,31.5*
Cc1ccc(C(=O)NN2CCOCC2)cc1,1.0,7.2,98.2*,-8.0,-1.2
CN1CCN(C(=O)c2ccc(CSc3nc4ccncc4n3Cc3ccc(F)cc3)cc2)CC1,17.4,-11.1,-8.4,-3.3,-2.1
CCc1cc(C(=O)N/N=C/c2ccc(O)cc2O)c2ccccc2n1,53.0*,4.2,83.3*,-27.2,21.7
CCOC(=O)c1ccc(NC(=O)C(C)Sc2nc(O)c(-c3ccccc3)c(=O)[nH]2)cc1 (configuration not stated),-1.2,27.4,98.6*,-8.7,6.0
CCC1(c2ccc(Cl)cc2)NC(=S)N(c2ccccc2)N1 (configuration not stated),-8.6,-13.9,94.5*,18.5,11.8
CCOC(=O)Cc1csc(SCC(=O)N2CCN(c3ccc(OC)cc3)CC2)n1,3.2,-3.7,87.0*,12.8,1.7
O=C(COC(=O)Cc1ccccc1[N+](=O)[O-])NNC(=O)c1ccc([N+](=O)[O-])cc1,-0.4,x,-17.6,-10.1,x
COc1ccc(-n2c(SCC(=O)NCC3CCCO3)nc3ccccc3c2=O)cc1Cl (configuration not stated),10.5,x,x,7.1,x
C/C=C1\NC(=O)[C@H](CC(N)=O)N(C)C(=O)C([C@@H](C)O)NC(=O)C(CCCc2ccc(OC)cc2)NC(=O)[C@H](C(C)C)NC(=O)/C(=C\C)NC(=O)[C@H](O)[C@@H](C[C@@H](O)CCCCCCC)NC(=O)[C@H](C)NC(=O)CN(C)C(=O)[C@H](CCC(N)=O)NC1=O (some centres not stated),1.2,x,x,11.3,x
COc1cccc(/C=N/NC(=O)c2cccs2)c1,10.1,11.6,0.4,19.8,-5.7
Cc1ccc(NC(=O)CS(=O)CC(=O)Nc2ccccc2-c2ccc(C)o2)cc1 (configuration not stated),-8.4,2.2,99.1*,-121.9,3.8
O=C(NCc1nnc(SCC(=O)N2CCCC2)o1)c1ccccc1,-0.9,23.8,-22.4,-6.2,-6.0
CCC(C)[C@H](NC(=O)C1CC(=O)N(c2ccc(OC)cc2)C1)C(=O)NC1CCCC1 (some centres not stated),-1.0,47.5,0.4,-4.6,-0.1
O=C(O)c1cc(S(=O)(=O)N2CCN(C(c3ccccc3)c3ccccc3)CC2)ccc1Cl,1.5,24.2,86.7*,-7.2,2.9
CC(=O)Nc1cccc(C(=O)/C=C/c2ccc(F)cc2)c1,-19.8,51.4,10.3,13.9,-1.8
Cc1ccc(NC(=O)COC(=O)CN2CSCC2=O)cc1C,17.7,-11.6,98.3*,0.1,10.7
O=C(C1CCN(S(=O)(=O)c2ccccc2F)CC1)N1CCN(Cc2ccc3c(c2)OCO3)CC1,-0.3,x,-2.8,-14.2,x
NC(=O)Cc1ccc(Nc2nnc(-c3ccc(O)cc3)c3ccccc23)cc1,2.0,-3.9,99.1*,-10.9,-4.5

# Screening results from PubChem.
